# Screening data (PubChem)
# D1 antagonist: human D1 dopamine receptor antagonism; activity change, negative = inhibition, % at 10 µM; 360,000 tested, 3.2% active; HEK293 TREx D1 cells, calcium flux, dopamine EC80; stronger effect = lower value; P21728; in the data active means activity change below about -30%
#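 Compound effects on dopamine-evoked calcium signalling were measured in tetracycline-induced HEK293 Trex D1 cells. Dopamine at EC80 followed a 180 s compound pre-read, and fluorescence was tracked kinetically for 180 s more.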
# D1 ag: activates the human D1 dopamine receptor. P21728. HEK293 T-REx D1 cells, calcium flux, agonist mode. activation, % at 2 µM. 360,000 tested, 1% active; in the data active means activation above about 30%
#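 Inducible HEK293 T-REx D1 cells, force-coupled to calcium signalling, were plated at 4000 cells/well with tetracycline and held overnight at 30 C. After no-wash calcium dye loading, compound-evoked calcium rise over 180 s flagged agonists.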
# D1 PAM: enhances dopamine response at the human D1 receptor; 360,000 tested, 0.036% active; HEK293 TREx D1 cells, calcium flux, dopamine EC20 potentiation; potentiation, % at 10 µM; P21728; in the data active means potentiation above about 30%
# D3 ag: D3 dopamine receptor (human) agonism. P35462. D3R DiscoveRx beta-arrestin cells, luminescence, 90 min. max activation, %. 410,000 tested, 0.58% active; in the data active means max activation above about 30%
# Target sequence (P35462 whole entry, looked up): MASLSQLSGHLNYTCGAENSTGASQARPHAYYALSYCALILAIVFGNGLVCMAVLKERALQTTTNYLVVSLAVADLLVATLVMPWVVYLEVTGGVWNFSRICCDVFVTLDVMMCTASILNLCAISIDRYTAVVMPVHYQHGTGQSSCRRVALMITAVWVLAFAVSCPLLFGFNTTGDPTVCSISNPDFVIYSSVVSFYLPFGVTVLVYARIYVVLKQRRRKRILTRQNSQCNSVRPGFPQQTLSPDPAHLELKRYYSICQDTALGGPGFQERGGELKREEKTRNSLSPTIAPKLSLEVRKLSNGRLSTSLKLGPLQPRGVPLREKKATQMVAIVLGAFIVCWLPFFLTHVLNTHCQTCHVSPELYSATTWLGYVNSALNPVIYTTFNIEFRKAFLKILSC
#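 Agonist mode: compounds and dopamine controls were applied to plated cells for 90 min at 37 degrees C after an overnight attachment at 1500 cells/well. Luminescent read-out followed 30 - 60 minutes at room temperature with DiscoveRx detection reagent.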
# DRD3 antagonist: D3 dopamine receptor (human) antagonism; 360,000 tested, 2.5% active; AID 652054; P35462; max response, negative = inhibition, %; D3R cells, DiscoveRx beta-arrestin luminescence, antagonist mode; stronger effect = lower value; in the data active means max response below about -50%; inconclusive means no clear call, values can overlap the other calls
#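 Cells expressing the human receptor were seeded at 1500 cells/well, incubated overnight at 37 degrees C in 5% CO2, then exposed to library compounds with dopamine controls for 90 minutes at 37 degrees C before luminescent detection.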
# Numbers stand for hits; n = inactive; u = inconclusive; x = not tested or not shown; ! = repeats disagree. Only some compounds are listed: those with a hit (about 6% of all), similar ones and a draw of the others.
SMILES,D1 antagonist,D1 ag,D1 PAM,D3 ag,DRD3 antagonist
COc1ccc(/C=C/C(=O)OCC(=O)NCCC2=CCCCC2)cc1,-37,n,n,n,n
O=C(NCCN1CCOCC1)c1cccs1,n,n,n,n,n
CC1CCC(NS(=O)(=O)c2ccc(Cl)nc2)CC1 (centres undefined),n,n,n,n,n
CCCc1cc(NCCCN(C)C)n2c(nc3ccccc32)c1C#N,-38.0,n,n,n,n
NC(=NCc1ccco1)NC(=O)c1ccccc1,n,n,n,n,n
COc1ccc(C(=O)c2c(-c3ccc(OC)cc3)oc3ccc(-c4cc(OC)c(OC)c(OC)c4)cc23)cc1,x,x,x,n,n
Cc1ccc(NC(=O)N2CCC(c3nc4c(nnn4Cc4cccc(Cl)c4)c(=O)[nH]3)CC2)cc1,-47,n,n,n,n
O=C(C1CCC(Cn2c(=O)c3sccc3n(Cc3ccccc3)c2=O)CC1)N1CCCCC1 (centres undefined),n,n,n,n,x
CCN(CC)S(=O)(=O)c1ccc(NCc2ccccc2)nc1,n,n,n,33,n
O=C(Nc1scc(-c2cccs2)c1C(=O)O)c1cccs1,-84,n,n,n,u
CN1CCN(c2ccc(NC(=O)c3ccc(Cl)cc3Cl)cc2)CC1,-44,n,n,n,n
OC(CNC1CCCC1)COc1ccccc1Br (centres undefined),-36.2,n,n,n,n
CC(=O)Nc1ccc(S(=O)(=O)Nc2ccc3c(c2)CCC3)cc1,-56,52,n,n,n
CC(C)(C)C1CCc2nc(NC(=O)Cc3ccccc3)sc2C1 (centres undefined),n,n,n,n,x
COc1cccc(/C=C(/C#N)c2ccc(F)cc2)c1OCc1cccc(C(=O)O)c1,n,n,n,n,n
Nc1nc2c(s1)CC(c1ccccc1)CC2 (centres undefined),-30,n,n,n,n
CC[C@H](C)NC(=O)CCCCCn1c(=S)[nH]c2c([nH]c3ccc(OC)cc32)c1=O,n,n,n,n,n
CC(=O)NCCNC(=O)c1ccc2c(=O)n(CCc3ccccc3)c(=O)[nH]c2c1,-67,n,n,n,x
Cc1ccc(CCNC(=O)CN(c2ccc(C)cc2)S(=O)(=O)c2c(C)noc2C)cc1,n,n,n,n,n
COc1ccccc1C1CCN(Cc2cccc3ccccc23)CC1,n,n,n,n,n
O=C(NCc1ccc(Cl)cc1)c1ccc(-c2ccccc2C(F)(F)F)o1,-39,33,n,n,u
COc1cc(C2CC(=O)Nc3c2c(=O)[nH]c2nc4ccccc4n32)ccc1O (centres undefined),-49,n,n,n,x
Cc1ccc(Nc2cc(C)nc3ccc(C)cc23)cc1,-33.0,n,n,n,n
COc1ccc(C2=CC(=O)C[C@H](c3ccc(OC)cc3)C2)cc1,-37.0,n,n,n,u
O/C(=C\c1ccc2ccccc2n1)c1ccncc1,n,45.3,n,n,n
SMILES,D1 antagonist,D1 ag,D1 PAM,D3 ag,DRD3 antagonist
CCOC(=O)c1c(S(=O)(=O)NCC2CCN(CCc3cccs3)CC2)c(C)n(C)c1C,n,n,n,n,-83.4
C=CCNCCOc1ccccc1-c1ccccc1,n,n,n,n,-64
O=C(Nc1ccc2c(c1)OCCO2)C1CCN(C(=O)c2ccc([N+](=O)[O-])cc2)CC1,-31.2,n,n,n,n
CN(C(=O)CCS(=O)(=O)c1cc2c(cc1Cl)NC(=O)CO2)C1CCCCC1,n,n,n,n,n
COCCNC(=O)c1ccc2c(=O)n(CCOC)c(SCC(=O)c3c[nH]c4ccccc34)nc2c1,n,n,n,n,x
Cc1ccc2c(c1)N(C(=O)CCC(=O)NCCCN1CCC(Cc3ccccc3)CC1)CCO2,-40.4,n,n,n,u
CCOC(=O)c1ccccc1NC1(c2ccc(OC)cc2)C(=O)c2ccccc2C1=O,n,n,n,n,x
CN(Cc1ccc(C(C)(C)C)cc1)C(=O)c1ccc2c(=O)n3c(nc2c1)CCC3,n,n,n,n,n
CCOc1ccc(-c2c(C)nn3c(C)c(C(=O)NCc4ccc(C)o4)cnc23)cc1OCC,-34,n,n,n,x
CC1CCN(C(=O)C(C)OC(=O)CSc2ccc([N+](=O)[O-])cc2)CC1 (centres undefined),n,n,n,n,n
COc1ccccc1OCc1ccc(C(=O)Nc2ccc(Cl)cn2)o1,-36,n,n,n,n
CC1CCN(CCCCOc2ccc(F)cc2)CC1,n,n,n,n,-59
COc1ccc(C(=O)CCC(=O)Nc2ccc(C)c(Cl)c2)cc1,n,n,n,n,x
COc1cc2c(-c3ccc4cc[nH]c4c3)c(-c3ccsc3)oc(=O)c2cc1OC,x,n,n,51.7,n
CC(=O)c1sc(NC(=O)C2(F)C(F)(F)C(F)(F)C(F)(F)C(F)(F)C2(F)F)nc1C,-35,n,n,n,u
CC(Oc1ccc(Cl)cc1Cl)C(=O)Nc1ccc(N2CCN(C)CC2)cc1 (centres undefined),-60,n,n,n,n
COc1cc(C(=O)N2CCCCC2c2cc(C(=O)NC(C)C)no2)cc(OC)c1C (centres undefined),x,x,x,n,n
COc1ccc([C@]23Cc4cc(C#N)ccc4C(O2)c2c(c4ccc(OC)cc4oc2=O)O3)cc1,n,n,n,x,x
O=[N+]([O-])c1ccc(OC/C=C2\Oc3ccc([N+](=O)[O-])cc3C2N2CCOCC2)cc1 (centres undefined),-69,n,n,n,n
COc1ccc(C2=NN(C(=O)COc3ncnc4ccccc34)C(c3ccco3)C2)cc1 (centres undefined),n,n,n,n,n
NS(=O)(=O)c1ccc(NCc2ccccc2OCc2ccc(F)cc2)cc1,n,n,n,n,n
O=C(N/N=C/c1cc(Cl)cc([N+](=O)[O-])c1O)c1ccccc1NS(=O)(=O)c1cccs1,-30,n,n,n,u
N#Cc1c(-c2ccccc2)nc(-c2ccncc2)[nH]c1=O,n,n,n,n,n
COc1ccc(C)cc1S(=O)(=O)N1CCN(C/C=C/c2ccccc2)CC1,n,n,n,n,u
O=C(NC(=S)NCc1nc2ccccc2[nH]1)c1ccc(F)cc1,-67.6,n,n,n,n
Cc1nc2ccccc2c2oc(C(=O)NCCCN3CC(C)CC(C)C3)cc12 (centres undefined),n,n,n,n,-65.3
Cc1cccc(C)c1NC(=O)CN(C)C(=O)Cn1c(=O)cnc2ccccc21,n,n,n,n,n
CCN1CCc2c(sc(NC(=O)Cc3ccccc3)c2C(N)=O)C1,n,n,n,n,u
Cc1ccc(NC(=O)CNc2ccccc2N2CCCC2=O)cc1S(=O)(=O)N1CCOCC1,n,n,n,n,n
